Data published in PubChem BioAssay AID784 (The Scripps Research Institute Molecular Screening Center, 2007).
The campaign covered roughly 30,000 compounds. About 130 (0.43%) were called active. Cut-off read from the data, not from the text of the source: active = activation above about 65%; inactive = the rest. Only a selection was taken, and actives are over-represented in it overall.

Target: Lysosomal acid glucosylceramidase (Homo sapiens) (UniProt P04062)
Assay: raising glucocerebrosidase activity, Gaucher cells – primary screen (AID 784);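 note: 0% = vehicle wells and 100% = positive control wells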
Settings: L444P Gaucher fibroblasts, 4-MU-glucoside fluorescence, 3 days; at 10 µM; hits give high values

Sequence of Lysosomal acid glucosylceramidase (Homo sapiens) (P04062 whole entry L483P): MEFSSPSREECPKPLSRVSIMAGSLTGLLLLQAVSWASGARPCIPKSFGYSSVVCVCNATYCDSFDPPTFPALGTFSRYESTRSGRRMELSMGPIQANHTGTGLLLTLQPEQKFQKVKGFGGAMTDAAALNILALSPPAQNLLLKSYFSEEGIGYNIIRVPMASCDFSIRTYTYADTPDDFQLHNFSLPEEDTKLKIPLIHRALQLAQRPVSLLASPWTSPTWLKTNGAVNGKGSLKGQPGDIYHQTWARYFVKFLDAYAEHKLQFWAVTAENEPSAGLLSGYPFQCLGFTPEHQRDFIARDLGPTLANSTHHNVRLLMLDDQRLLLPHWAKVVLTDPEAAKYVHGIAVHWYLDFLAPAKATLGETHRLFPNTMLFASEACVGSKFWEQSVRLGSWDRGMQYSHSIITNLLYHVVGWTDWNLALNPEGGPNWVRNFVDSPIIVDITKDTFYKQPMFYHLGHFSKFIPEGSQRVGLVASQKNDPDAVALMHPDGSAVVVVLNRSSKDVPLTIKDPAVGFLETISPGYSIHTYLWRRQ

| SMILES | activation |
| --- | --- |
| Cc1ccsc1C(=O)OCC(=O)c1cc2ccccc2o1 | 6.97% (inactive) |
| O=C1CN(C(=O)COC(=O)C2CC(=O)N(Cc3ccco3)C2)c2ccccc2N1 (stereo unspecified) | 4.58% (inactive) |
| CCOc1ccccc1-n1c(SCC(=O)N2CCCC2)nnc1-c1ccoc1C | 0.64% (inactive) |
| O=C(CN(CC1CCCO1)C(=O)CNS(=O)(=O)c1ccccc1)NCc1ccccc1 (stereo unspecified) | -28.7% (inactive) |
| O=c1nc(N2CCOCC2)nc2n1CCO2 | 0.48% (inactive) |
| CCCCNC(=O)CSc1nnc(-c2ccco2)n1C | -32.4% (inactive) |
| CCOC(=O)C1(Cc2ccc(O)cc2)NC(c2ccccc2F)C2C(=O)N(C)C(=O)C21 (stereo unspecified) | 102% (active) |
| COC(=O)c1cn(-c2ccccc2)nc1-c1cccnc1 | 64.9% (inactive) |
| CCOC(=O)C(CCOc1cccc(CC)c1)C(=O)OCC | -0.5% (inactive) |
| COc1cc2c(cc1OC)C(c1ccncc1)CC(=O)N2 (stereo unspecified) | -30.8% (inactive) |
| COC(C)(C)[C@]12CC(O)(C(C)C)ON1[C@H]1CCCCC1N2O (stereo partly specified) | -2.77% (inactive) |
| O=CN1CCN(C2CC(=O)N(c3ccc4c(c3)OCO4)C2=O)CC1 (stereo unspecified) | -20.8% (inactive) |
| O=C(COC(=O)c1ccc(Oc2ccccc2)cc1)Nc1nnc(-c2ccccc2)o1 | -9.15% (inactive) |
| CCOC(=O)c1ccccc1NC(=O)CC1Nc2ccccc2NC1=O (stereo unspecified) | -13.8% (inactive) |
| CCC(C)(C)NC(=O)C(c1cccn1C)N(Cc1ccc(C)cc1)C(=O)Cn1nnc2ccccc21 (stereo unspecified) | -4.98% (inactive) |
| COC(=O)c1cn(CC(=O)NCc2cccs2)c2ccccc12 | -8.81% (inactive) |
| COC(=O)C(CC(=O)Nc1cc(C)ccc1C)Nc1ccccc1OC (stereo unspecified) | 3.63% (inactive) |
| CN1CCC2(CC1)NC(=O)NC2=O | -11.5% (inactive) |
| c1ccc(-c2nnc(SCc3nc4ccccc4[nH]3)o2)cc1 | -6.36% (inactive) |
| CC12C(=O)N(n3cnnc3)C(=O)C1C1C=CC2C1 (stereo unspecified) | -8.37% (inactive) |
| O=C(CSc1nnc(-c2cccs2)n1-c1ccccc1)N1CCN(C(=O)c2ccco2)CC1 | -13.7% (inactive) |
| COC(=O)[C@@H](NC(=O)NCc1cccc(OC)c1)C(C)C | -5.38% (inactive) |
| O=P(O)(CP(=O)(c1ccccc1)c1ccccc1)c1ccccc1 | -3.68% (inactive) |
| CCOC(=O)C1=C(C)NC(C)=C(C(=O)OCC)C1C1=COCCO1 | -5.96% (inactive) |
| CCc1cc(=O)oc2cc(C)cc(OC(C)C(=O)O)c12 (stereo unspecified) | 12.8% (inactive) |
| COc1cc(NS(=O)(=O)c2ccccc2)ccc1-n1nc(C)cc1C | 4.78% (inactive) |

| SMILES | activation |
| --- | --- |
| CC1CC(c2ccccc2)n2nc(NC(=O)c3cccs3)nc2N1 (stereo unspecified) | -23.6% (inactive) |
| NC(=NC(=O)c1ccccc1)C1=C(O)CCC1=O | 0% (inactive) |
| O=C(Nc1ccccc1)c1cccnc1Nc1ccccc1 | -10.1% (inactive) |
| Cc1cc(C)nc(SCc2nnc(SCC(=O)OC3CCCCC3)o2)n1 | -16% (inactive) |
| C=CCn1c(N)c(C(=O)OCC(C)C)c2nc3ccccc3nc21 | -9.15% (inactive) |
| CC1(c2ccccc2Cl)NC(=O)N(CC(=O)NC(=O)NCc2ccco2)C1=O (stereo unspecified) | -9.6% (inactive) |
| COc1ccccc1C(=O)Oc1ccc(N2C(=O)CCC2=O)cc1 | 4.62% (inactive) |
| COc1ccc(CNC2CCCCC2)cc1 | -12% (inactive) |
| OC(COc1ccccc1)Cn1cc(Br)cn1 (stereo unspecified) | -62.4% (inactive) |
| O=C(NC1CCN(Cc2ccccc2)CC1)c1ccccc1F | -0.98% (inactive) |
| COC(=O)N1CN(C(=O)OC)CN(C(=O)OC)C1 | -8.85% (inactive) |
| Clc1cccc(Cl)c1Cn1nnc(-c2cccs2)n1 | 10.2% (inactive) |
| COCCCNC(=O)Cn1cc(C(=O)C2CC2)c2ccccc21 | 72.8% (active) |
| CCCCn1c(SCC(=O)N2CCC(C(=O)OCC)CC2)nc2cc(S(N)(=O)=O)ccc21 | -6.49% (inactive) |
| O=C(Nc1ccc2c(c1)nc1n2CCCCC1)c1cc(S(=O)(=O)N2CCOCC2)ccc1Cl | -3.59% (inactive) |
| CCc1c(C)nc(N)n2c(SCC(=O)N3CCN(c4ccccc4)CC3)nnc12 | -9.46% (inactive) |
| O=C(Nc1nc2cc3c(cc2s1)OCCO3)c1cccc(S(=O)(=O)N2CCOCC2)c1 | 0.12% (inactive) |
| CCOc1ccc(N2C(=O)CC(N(O)c3ccccc3)C2=O)cc1 (stereo unspecified) | 20.8% (inactive) |
| COCCCNC(=O)c1c(F)c(F)c(F)c(F)c1F | -31.9% (inactive) |
| COc1cccc(N(CC(=O)Nc2cccc(F)c2)S(C)(=O)=O)c1 | 4.09% (inactive) |
| O=C(OCc1nnc(-c2ccccc2)o1)c1ccc2c(c1)C(=O)N(CCc1ccccc1)C2=O | -2.93% (inactive) |
| CC(C)C(C(=O)NC1CCCCC1)N(CC1CCCO1)C(=O)CNS(=O)(=O)c1ccc(F)cc1 (stereo unspecified) | -1.42% (inactive) |
| CCOC(=O)c1c(NC(=O)CCC(=O)NCc2ccco2)sc2c1CCCC2 | -3.62% (inactive) |
| Cc1nn(-c2ccccc2)c(C)c1C(=O)OCC(=O)NC(=O)NC1CCCCC1 | 59.8% (inactive) |
| C=C(C)Cn1c(SCC(=O)NCc2ccco2)nc2sc3c(c2c1=O)CCC3 | -21.3% (inactive) |
| Cc1cc(OCCN2CCCC2)ccc1C(C)C | -12.4% (inactive) |

| SMILES | activation |
| --- | --- |
| Cn1nc(-c2ccc(N3CCOCC3)c(NC(=O)c3ccccc3)c2)c2ccccc2c1=O | -54.8% (inactive) |
| CCOC(=O)C1(c2ccccc2)NC(c2ccc(N(C)C)cc2)C2C(=O)N(C)C(=O)C21 (stereo unspecified) | -22.4% (inactive) |
| COc1ccccc1N1CCN(C(=O)CSc2nnc(-c3ccoc3C)o2)CC1 | 7.59% (inactive) |
| CCOC(=O)C1CCCN(C(=O)c2cncc(Br)c2)C1 (stereo unspecified) | -20.7% (inactive) |
| Cc1ccc(OCCCC(=O)N2CCOCC2)c(C)c1 | 9.81% (inactive) |
| CCN(CC(=O)NC(C)C)C(=O)CCNC(=O)c1ccc(Cl)cc1 | 21% (inactive) |
| CC(=O)c1cnc(Nc2nc(C)c3cc(C)ccc3n2)nc1C | 13.5% (inactive) |
| Cc1ccc(OCc2nc(C#N)c(N3CCCC3)o2)cc1 | -34.7% (inactive) |
| Cc1nc2nc3c(cn2n1)C(=O)CC(c1ccccc1)C3 (stereo unspecified) | -10.1% (inactive) |
| CC(=NCc1ccco1)C1=C(O)c2ccccc2C1=O | -41.5% (inactive) |
| COc1ccc(C(=O)CSc2nccc(=O)[nH]2)cc1 | -9.63% (inactive) |
| Cc1ccc(NC(=O)CN2CCC3(O)CCCCC3C2c2ccc3c(c2)OCO3)c(C)c1 (stereo unspecified) | -20.4% (inactive) |
| Cc1nnc(NC2=NCCCCC2)o1 | 8.3% (inactive) |
| O=C(NCc1cccnc1)c1cn(-c2ccccc2)nc1-c1cccs1 | -15.4% (inactive) |
| CCc1nc(N2CCN(c3nc(C)cc(C)n3)CC2)c2oc3ccccc3c2n1 | -1.58% (inactive) |
| CCN(CC)S(=O)(=O)c1ccc(NC(=O)CN(c2cccc(F)c2)S(C)(=O)=O)cc1 | 83.1% (active) |
| CN1CCN(S(=O)(=O)c2ccc(NC(=O)c3ccco3)cc2)CC1 | -8.04% (inactive) |
| Cc1cccc2nc(CNc3ccc(F)cc3)cn12 | -22.2% (inactive) |
| CCOC(=O)c1cc2c(n(-c3ccc(C)cc3)c1=O)CCCC2=O | -11% (inactive) |
| Cc1nnc(SCC(=O)N2CCc3ccccc32)n1-c1ccccc1 | -18.6% (inactive) |
| Cc1ccc(C(=O)CSc2nc3ccccc3c(=O)n2N)o1 | -3.06% (inactive) |
| CC(=NC1CCN(Cc2ccccc2)CC1)c1c(O)[nH]c(=O)[nH]c1=O | -6.5% (inactive) |
| O=C(CN1CCN(c2nc(-c3ccccc3)cs2)CC1)NCc1ccc2c(c1)OCO2 | -22.9% (inactive) |
| CC1=CC(C)(C)N(C(=O)CSc2nccn2C)c2cc(C)ccc21 | -9.35% (inactive) |
| CCN(C(=O)CSc1ncn[nH]1)c1cccc2ccccc12 | 4.77% (inactive) |
| Cn1c(SCC(=O)c2cccs2)nnc1-c1ccco1 | -23% (inactive) |

| SMILES | activation |
| --- | --- |
| CC(C)Cn1c(N)c(C(=O)NCc2cccs2)c2nc3ccccc3nc21 | 73.7% (active) |
| CNC(=O)C1CC(=O)N(Cc2ccc3c(c2)OCO3)C(=Nc2ccc(F)cc2)S1 (stereo unspecified) | -16.6% (inactive) |
| COc1ccc(C(=O)Cn2nnc(-c3ccc(N4CCOCC4)cc3)n2)cc1OC | -17.5% (inactive) |
| CC(Cc1cccs1)NC(=O)NC1CCCCC1 (stereo unspecified) | -0.56% (inactive) |
| Cc1cc(C)cc(OCc2nnc(SCC(=O)Nc3ccccc3)o2)c1 | -21.4% (inactive) |
| COc1ccc(CCN=C2SCC(=O)N2C)cc1OC | -11.5% (inactive) |
| Cc1cccc(NC(=O)COc2ccc(Br)cc2C)n1 | 7.05% (inactive) |
| Cn1c(=O)n(C)c(=O)n(CC(=O)N2CCCCC2)c1=O | -12.6% (inactive) |
| CCn1cc(C(=O)NCc2ccc(OC)cc2OC)c(=O)c2ccc(C)nc21 | -10.1% (inactive) |
| Cc1cccc(OCc2nnc(SCn3nnc4ccccc4c3=O)o2)c1 | 4.49% (inactive) |
| Cc1ccc(-c2nc(COC(=O)c3c(C)noc3C)cs2)cc1 | 4.07% (inactive) |
| CCCn1c(SCC(=O)Nc2cccc(C(=O)OCC)c2)nnc1-c1ccoc1C | -19.7% (inactive) |
| O=C(COc1ccccc1)N1CCc2ccccc2C1 | -2.86% (inactive) |
| CCC12CN3CC(CC)(CN(C1)C31C(=O)N(C)c3ccc(C)cc31)C2=O (stereo unspecified) | -17.4% (inactive) |
| Cc1cc(C)c2nc(N3CCCC3)c(C#N)cc2c1 | 18.1% (inactive) |
| Cn1c(=O)[nH]c(=O)c2c1nc(N1CCCCCC1)n2CC(=O)c1ccccc1 | -1.4% (inactive) |
| CCCc1nc(SCC(=O)Nc2ccccc2OC)c2c(=O)n(C)c(=O)n(C)c2n1 | -10.4% (inactive) |
| C=C(C)c1cccc(C(C)(C)NC(=O)N2CCN(c3ncccn3)CC2)c1 | 0.53% (inactive) |
| COc1c(C)cccc1C(=O)Nc1cc(Cl)ccc1N1CCOCC1 | -42.8% (inactive) |
| COc1ccccc1OCCC(=O)OCC(=O)NC(=O)NC(C)(C)C | 4.86% (inactive) |
| CC(=O)Cc1nsc(NC(=O)c2csc3c2CCCC3)n1 | -9.06% (inactive) |
| Cc1ccc(S(=O)(=O)NCC(=O)OCC(=O)N2CCc3ccccc32)cc1 | -6.72% (inactive) |
| Cc1ccc(S(=O)(=O)N2CCN(C(=O)CCC(=O)NC3CCCc4ccccc43)CC2)cc1 (stereo unspecified) | -7.53% (inactive) |
